PubChem BioAssay (NCATS)
Records with an inconclusive call do not appear. Where a call stands in place of a potency, no number is given. The source made the active and inactive calls. Calls come from the whole dose curve.

Assays:
[1] = Primary qHTS for inhibitors of SARS-S pseudo-typed particle cell entry (AID 1479145); note: nearly all actives have a fitted effect of over 45% in size
[2] = Primary qHTS for Huh7 cytotoxicity: counterscreen for inhibitors of MERS-S pseudotyped particle cell entry (AID 1479147)
[3] = Primary qHTS for inhibitors of MERS-S pseudo-typed particle cell entry (AID 1479149); note: nearly all actives have a fitted effect of over 60% in size
[4] = Primary qHTS for Vero E6 cytotoxicity: counterscreen for inhibitors of SARS-S pseudo-typed particle cell entry (AID 1479150); note: potency is the fitted concentration of half-maximal effect

Structure (SMILES) | Potency [1] | Potency [2] | Potency [3] | Potency [4] | outcome [1] | outcome [2] | outcome [3] | outcome [4]
CCCOc1ccc2nc(NC(=O)OC)[nH]c2c1 | inactive | inactive | inactive | inactive |  |  |  | 
COc1ccccc1N1CCN(CCCNc2cc(=O)n(C)c(=O)n2C)CC1 | inactive | inactive | inactive | inactive |  |  |  | 
O=C(CCCCC(=O)Nc1c(I)cc(I)c(C(=O)O)c1I)Nc1c(I)cc(I)c(C(=O)O)c1I | inactive | inactive | inactive | inactive |  |  |  | 
C=CC[N+]1([C@H]2C[C@H]3[C@@H]4CC[C@H]5C[C@H](OC(C)=O)[C@@H](N6CCCCC6)C[C@]5(C)[C@H]4CC[C@]3(C)[C@H]2OC(=O)CC)CCCCC1 | inactive | inactive | inactive | inactive |  |  |  | 
CNC1CCCN(c2c(F)cc3c(=O)c(C(=O)O)cn(C4CC4)c3c2OC)C1 (stereo not given) | inactive | inactive | inactive | inactive |  |  |  | 
N[C@H](Cc1c[nH]c2ccccc12)C(=O)O | inactive | inactive | inactive | inactive |  |  |  | 
O=S1(=O)OC(c2ccc(O)cc2)(c2ccc(O)cc2)c2ccccc21 | inactive | inactive | inactive | inactive |  |  |  | 
CCOC(=O)c1c(N)sc2c1CCN(Cc1ccccc1)C2 | inactive | inactive | inactive | inactive |  |  |  | 
NC1=NCC2c3ccccc3Cc3ccccc3N12 (stereo not given) | inactive | inactive | inactive | inactive |  |  |  | 
CC(C)C[C@@H](N)C(=O)O | inactive | inactive | inactive | inactive |  |  |  | 
CN(C)CCn1nnnc1SCC1=C(C(=O)O)N2C(=O)[C@@H](NC(=O)Cc3csc(N)n3)[C@H]2SC1 | inactive | inactive | inactive | inactive |  |  |  | 
CCN(CC)CC(=O)Nc1c(C)cccc1C | inactive | inactive | inactive | inactive |  |  |  | 
O=C(O)C(=O)Nc1cccc(-c2nn[nH]n2)c1 | inactive | inactive | inactive | inactive |  |  |  | 
CC(=O)OCC(=O)[C@@]1(O)CC[C@H]2[C@@H]3CCC4=CC(=O)C=C[C@]4(C)[C@H]3[C@@H](O)C[C@@]21C | inactive | inactive | inactive | inactive |  |  |  | 
CCC(=O)O[C@]1(C(=O)COC)[C@@H](C)C[C@H]2[C@@H]3CCC4=CC(=O)C=C[C@]4(C)C3(F)[C@@H](O)C[C@@]21C (stereo not given in full) | inactive | inactive | inactive | inactive |  |  |  | 
CNC(=O)c1c(I)c(NC(=O)CCCCC(=O)Nc2c(I)c(C(=O)O)c(I)c(C(=O)NC)c2I)c(I)c(C(=O)O)c1I | inactive | inactive | inactive | inactive |  |  |  | 
C[C@@H](O)[C@H](N)C(=O)O | inactive | inactive | inactive | inactive |  |  |  | 
O=C(CCCCCCCCC#CI)Oc1ccccc1 | inactive | inactive | inactive | inactive |  |  |  | 
Nc1ccc(C(=O)NCC(=O)O)cc1 | inactive | inactive | inactive | inactive |  |  |  | 
Cc1ccc(O)cc1 | inactive | inactive | inactive | inactive |  |  |  | 
C/C(=C(\CCOP(=O)(O)O)SC(=O)c1ccccc1)N(C=O)Cc1cnc(C)nc1N |  |  |  |  | inactive [at 5.34 µM] | inactive [at 5.34 µM] | inactive [at 5.34 µM] | inactive [at 5.34 µM]
CC(CNC1CCCCC1)OC(=O)c1ccccc1 (stereo not given) | inactive | inactive | inactive | inactive |  |  |  | 
COCc1c(C(C)C)nc(C(C)C)c(/C=C/[C@@H](O)C[C@@H](O)CC(=O)O)c1-c1ccc(F)cc1 | inactive | inactive | inactive | 708 nM (active) |  |  |  | 
CCOC(=O)[C@H](CCc1ccccc1)N[C@H]1CS[C@H](c2cccs2)CN(CC(=O)O)C1=O | inactive | inactive | inactive | inactive |  |  |  | 
NC(N)=NC(=O)c1nc(Cl)c(N)nc1N | inactive | inactive | inactive | inactive |  |  |  | 
CO[C@]1(NC(=O)CSC(F)F)C(=O)N2C(C(=O)O)=C(CSc3nnnn3CCO)CO[C@H]21 | inactive | inactive | inactive | inactive |  |  |  | 
CCCCC(=O)O[C@]1(C(=O)CO)[C@@H](C)C[C@H]2[C@@H]3CCC4=CC(=O)C=C[C@]4(C)[C@@]3(F)[C@@H](O)C[C@@]21C | inactive | inactive | inactive | inactive |  |  |  | 
CN1CCCN=C1COC(=O)C(O)(c1ccccc1)C1CCCCC1 (stereo not given) | inactive | inactive | inactive | inactive |  |  |  | 
CC1(C)O[C@@H]2C[C@H]3[C@@H]4C[C@H](F)C5=CC(=O)CC[C@]5(C)[C@H]4[C@@H](O)C[C@]3(C)[C@]2(C(=O)CO)O1 | inactive | inactive | inactive | inactive |  |  |  | 
Cc1cc(C(C)(C)C)c(O)c(C)c1CC1=NCCN1 | inactive | inactive | inactive | inactive |  |  |  | 
